Inhibition data for 64 compounds are collected here from PubChem BioAssay AID1259422 (The Scripps Research Institute Molecular Screening Center, 2018).

Where “and” joins values, the source holds several entries; their conditions need not be identical. Equal entries are not always repeated. In all, about 640,000 compounds went through this assay and about 9,300 (1.5%) were called active. For the sample, actives were picked, then their nearest neighbours and some compounds at random. Values without a mark were called inactive. Rule as the data show it: active = inhibition above about 32%; inactive = the rest.

The test in a line: TEAD-YAP interaction inhibition, primary screen, TEAD-YAP interaction inhibitor project, luminescence, HEK-TIYL cells (AID 1259422).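 Also: 0% = median of test compound wells and 100% = reference inhibitor wells.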 The following applies: TEAD-Gal4/YAP UAS-luciferase luminescence, at 9.12 µM, hits give high values.
For orientation: inhibition means the change of the read-out against control, counted positive when it falls. Regarding `COc1ccc(N2CCN(C(=O)COc3ccccc3OC)CC2)cc1`, the inhibition is 1.61%.

`COCCCNC(=O)/C(C#N)=C/c1cc(C)n(-c2cccc3ccccc23)c1C`: the inhibition was 47.1% (active).

On to `COC(=O)c1cc(NC(=O)Nc2cc(Cl)ccc2OC)cc(C(=O)OC)c1`, for which the inhibition is 0.04%. `O=C(Nc1cccc(Cl)c1)Nc1noc2c1COc1ccccc1-2`: the inhibition is -1.02%. As for `CC(=O)NC(c1ccccc1)c1ccc2cccnc2c1O` (centres undefined), the figure is 82.8% (active); as for `Cc1cc(Nc2nc3ccccc3n3nnnc23)n(-c2ccc([N+](=O)[O-])cc2)n1`, 29.3%. Take `CCCN1C(=O)c2ccccc2NC1c1ccc(O)c(OC)c1` (centres undefined): the inhibition was 45.1% (active).

Turning to `OC[C@@H]1CCCN1c1ccnc2c(-c3ccc4c(c3)OCO4)cnn12`, the inhibition is 55.2% (active). Consider `Cc1nc(NC(=O)c2ccc(C(C)(C)C)cc2)sc1C(=O)N1CCOCC1`, for which the inhibition was 13.1%. `COc1ccc(-c2nc(N)c3[nH]cnc3n2)cc1`: the inhibition was -34%. For the compound `COc1ccc(CC2(CCC(=O)NCc3nc(C)cs3)CCC(=O)N2)c2ccccc12` (centres undefined), the inhibition was -13.4%. In the case of `COC(=O)C1=CN(Cc2ccc(OC)c(OC)c2)C=C(C(=O)OC)C1c1cccc(OCc2ccccc2)c1`, the inhibition was 55.4% (active). As for `O=C(N/N=C/c1cc(Br)ccc1O)c1ccc(=O)[nH]n1`, the figure is 14.8%; as for `CCCn1c(SCC(=O)N2CCc3ccccc32)nnc1-c1ccncc1`, -1.7%. As for `COc1cc(C(=O)NC(=S)Nc2ccccc2O)cc(OC)c1OC`, the figure is 12%. With `O=C1c2cccnc2C(=O)N1CNc1ccccc1`, the inhibition is 2.66%. The same measure for `CCOC(=O)c1c(NC(=O)CSc2nnc(CNC(=O)c3cc(OC)cc(OC)c3)n2-c2cccc(C)c2)sc2c1CCCC2`: 3.65%.

For `CC(=O)Nc1ccc(Nc2cc(Nc3ccccn3)nc(N)n2)cc1`, the inhibition was -12.6%.

Regarding `Cc1cc(=O)oc2c(OC(=O)c3cc4ccccc4o3)c(OC(=O)c3cc4ccccc4o3)ccc12`, the inhibition was -3.97%. As for `COc1cccc(NC(=O)CSc2nc(O)c(C)c(=O)n2-c2ccc(F)cc2)c1`, the figure is -6.67%. Take `COc1cccc(/C=C/C(=O)c2cc3ccccc3oc2=O)c1`: the inhibition is -6.12%. As to `CN(C)c1ccc(C=NCC(O)CN=Cc2ccc(N(C)C)cc2)cc1` (centres undefined), the inhibition was 3.49%. Take `Cc1ccc(C(=O)Nc2nccs2)cc1C`: the inhibition is -7.57%. As for `CC(=O)Nc1ccc(Nc2nc(Nc3ccncn3)nc3c2ncn3-c2ccsc2)cc1`, the figure is 6.4%. Take `CCOC(=O)c1c(NC(=S)NC(=O)c2ccccc2)sc2c1CC(C)(CC)OC2` (centres undefined): the inhibition is 8.08%. As for `FC(F)(F)c1ccc(Cn2cnc3c(NCc4cccc(C(F)(F)F)c4)nc(Nc4ccc(N5CCOCC5)cc4)nc32)cc1`, the figure is 2.31%; as for `COc1ccc2nc(NC(=O)CN3C(=S)NC(C)(C)CC3C)sc2c1` (centres undefined), 3.44%; as for `O=C(COC(=O)c1cc(-c2ccccc2)nc2ccccc12)c1ccccc1`, -10%. As for `O=C(Nc1ccc2c3c(cccc13)CC2)c1cc([N+](=O)[O-])cc([N+](=O)[O-])c1`, the figure is -9.02%; as for `c1ccc(-c2ncn[nH]2)c(Nc2ccnc(Nc3ccc(N4CCOCC4)cc3)c2)c1`, 44% (active). In the case of `c1ccc(-n2nnnc2SCc2nc3ccccc3s2)cc1`, the inhibition was -47.7%. Turning to `O=C(Cc1cccc(Cl)c1)NCc1ccccc1`, the inhibition is -42.3%. With `CCOC(=O)c1c(NC(=O)c2cccc(C)c2)sc2c1CCC2`, the inhibition was 1.21%. `Cc1cc2nnn(C[C@@H](C)NC(=O)Cc3ccccc3)c2cc1C`: the inhibition was -20.1%. As for `O=C(NCC1CCC2(CCN(Cc3ccccc3)CC2)O1)c1ccc(F)c(Cl)c1` (centres undefined), the figure is -14.8%. As for `Cc1cc(C)nc(SCC(=O)Nc2cc(C(=O)O)cc([N+](=O)[O-])c2)n1`, the figure is -2.98%; as for `O=C(Nc1ccccc1F)c1oc2cccnc2c1NC(=O)C1CC1`, 2.6%.

Take `CC(C(=O)O)c1ccc(NC(=O)OC(C)(C)C)cc1` (centres undefined): the inhibition was 32.1% (active). Turning to `CCOC(=O)c1cccc(NC(=O)Cn2cc3c(n2)CCCCC3)c1`, the inhibition was 8.83%.

For the compound `Cn1ncc2c(Nc3cccc4ccccc34)ncnc21`, the inhibition is -0.77%. Consider `CC(C)c1nnc(NC(=O)CCN2C(=O)C3C4C=CC(C4)C3C2=O)s1` (centres undefined), for which the inhibition was -6.27%. The same measure for `CCCn1nnnc1NC(=O)c1ccc(-c2cccc(Cl)c2)o1`: -16.9%; for `CCOC(=O)C1=C(c2ccc(OC)cc2)C(=O)c2ccccc2C1=O`: 96% (active).

`Cc1ccc(-c2ncn(-c3ccc(Nc4nccc(-c5cc(F)cc(N6CCOCC6)c5)n4)cc3)n2)nc1`: the inhibition was 8.1%. `CCOc1cc(/C=C(\C#N)c2nc(-c3cccs3)c(NC(C)=O)s2)ccc1O`: the inhibition is 41.9% (active). On to `COc1cc(/C=C2/SC(=O)N(C)C2=O)cc(Br)c1OC`, for which the inhibition was -1.8%.

Turning to `O=C(Nc1cccc(O)c1)c1ccc(-c2ccccc2)cc1`, the inhibition was 83.8% (active). Consider `COc1ccc(C(=O)Nc2nc3c(ccc4ccccc43)s2)c(OC)c1`, for which the inhibition was -16.5% and -1.48%.

Regarding `COc1ccccc1NC(=O)NC(CC(=O)O)c1ccc(C)cc1` (centres undefined), the inhibition was 3.42%. As for `CCN1/C(=C/c2ccc3cc(OC)ccc3[n+]2CC)Sc2c1ccc1c2CCCC1`, the figure is 87.9% (active). As for `N#CC1=C(N)Oc2ccc3ccccc3c2C1c1ccc(F)cc1` (centres undefined), the figure is -0.56%; as for `CN(C)CCNc1ccnc2c(-c3ccsc3)cnn12`, -57.5%; as for `COc1ccc2cc(C#N)c(SC)nc2c1`, 33.8% (active). The same measure for `C/C(CC(=O)NC1CCCCC1)=N\NC(=O)c1ccncc1`: 2.69%; for `Nc1c(C(=O)NCc2ccccc2)nnn1Cc1cccc(Cl)c1`: 37% (active). For the compound `O=C(NCCOc1ccccc1)c1cnc(N2CCN(c3ccccn3)CC2)s1`, the inhibition was -4.73%. As to `COc1ccc(-n2nc3c(c2NC(=O)c2cccc(OC)c2OC)CS(=O)C3)cc1` (centres undefined), the inhibition was -1.38%. As for `COc1cc(/C=N/NC(=O)CC(=O)NCC(C)C)ccc1O`, the figure is 8.56%. As for `Cc1cc(/C=C2\C(=N)N3N=C(S(C)(=O)=O)SC3=NC2=O)c(C)n1-c1ccc(F)cc1`, the figure is 4.07%.

With `Ic1ccc2ncnc(NCc3ccco3)c2c1`, the inhibition was 15.7%. Consider `Nc1c(C(=O)c2ccccc2)sc2nc3c(cc12)CCCCC3`, for which the inhibition was 72.9% (active). The same measure for `CC(=O)NC1=NN(C(C)=O)C(C)(c2ccc(C)cc2)S1` (centres undefined): 10.1%. As for `Cc1ncn(-c2ccc(Nc3ncc(-c4cnn(C)c4)c(-c4cnn(C)c4)n3)cc2)n1`, the figure is -5.05%. As for `CCOc1ccc(C2N(c3cccc(Cl)c3)C(=O)C3CCCN32)cc1OC` (centres undefined), the figure is 0.7%.
